We go through one sequence from paper PMC7862700, “An all-to-all approach to the identification of sequence-specific readers for epigenetic DNA modifications on cytosine”.

What all share (experiment): DAPPL (digital affinity profiling via proximity ligation, sequencing); 10 mM Tris-HCl pH 7.5, 50 mM NaCl, 1 mM DTT, 4% glycerol, room temperature, 30 min; GST-TFs on glutathione beads, 16-mer random dsDNA library, 0.1% formaldehyde crosslink after washing; high values mean tight binding
The target of test [1] is T1, FEV (Homo sapiens, UniProt Q99581 1-238).
T1 sequence: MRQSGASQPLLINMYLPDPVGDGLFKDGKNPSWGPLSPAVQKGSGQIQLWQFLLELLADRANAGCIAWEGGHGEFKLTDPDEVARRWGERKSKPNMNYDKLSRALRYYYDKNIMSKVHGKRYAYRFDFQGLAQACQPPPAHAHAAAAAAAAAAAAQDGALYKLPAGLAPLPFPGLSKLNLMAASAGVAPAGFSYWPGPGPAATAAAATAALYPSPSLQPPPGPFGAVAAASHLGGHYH
Conditions: protein: recombinant; tags: N-terminal GST; dsDNA, one strand shown. In short, it runs like this: (§1)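 Binding signal is defined as a hexamer's read frequency for one factor over its frequency for the tag-only sample. To obtain reads, GST-fused human transcription factors were expressed in yeast, captured on glutathione beads, barcoded with DNA and pooled with that sample. Pools met 200 nmole of a 16-mer random double-stranded DNA library in Tris/NaCl/DTT/glycerol buffer for 30 min at room temperature before washing, 0.1% formaldehyde crosslinking, proximity ligation (BsaI/T4 ligase, 1 h, 37 °C), PCR and Illumina NextSeq500 sequencing.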

Test [2] addresses ETV5 (Homo sapiens, UniProt P41161 1-510). Particulars: protein: recombinant; tags: N-terminal GST; dsDNA, one strand shown. In short, it runs like this: as §1
The target of test [3] is HSF1 (Homo sapiens, UniProt Q00613 1-529). Conditions: protein: recombinant; tags: N-terminal GST; chain copies: 3; dsDNA, one strand shown. The gist of the method:
as §1

Test [4] addresses T2, SPIC (Homo sapiens, UniProt Q8N5J4 1-248).
T2 sequence: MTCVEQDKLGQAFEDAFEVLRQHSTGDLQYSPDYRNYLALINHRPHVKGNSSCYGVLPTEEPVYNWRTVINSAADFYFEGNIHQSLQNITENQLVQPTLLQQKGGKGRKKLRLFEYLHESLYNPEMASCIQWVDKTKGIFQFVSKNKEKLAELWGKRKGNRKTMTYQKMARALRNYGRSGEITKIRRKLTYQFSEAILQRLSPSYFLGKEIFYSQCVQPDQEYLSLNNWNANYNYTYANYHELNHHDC
Particulars: protein: recombinant; tags: N-terminal GST; dsDNA, one strand shown. The gist of the method:
as §1

Test [5] deals with ELF4 (Homo sapiens, UniProt Q99607 1-663). Particulars: protein: recombinant; tags: N-terminal GST; dsDNA, one strand shown. The gist of the method:
as §1

Test [6] deals with T3, ELK4 (Homo sapiens, UniProt P28324-2 1-405).
T3 sequence: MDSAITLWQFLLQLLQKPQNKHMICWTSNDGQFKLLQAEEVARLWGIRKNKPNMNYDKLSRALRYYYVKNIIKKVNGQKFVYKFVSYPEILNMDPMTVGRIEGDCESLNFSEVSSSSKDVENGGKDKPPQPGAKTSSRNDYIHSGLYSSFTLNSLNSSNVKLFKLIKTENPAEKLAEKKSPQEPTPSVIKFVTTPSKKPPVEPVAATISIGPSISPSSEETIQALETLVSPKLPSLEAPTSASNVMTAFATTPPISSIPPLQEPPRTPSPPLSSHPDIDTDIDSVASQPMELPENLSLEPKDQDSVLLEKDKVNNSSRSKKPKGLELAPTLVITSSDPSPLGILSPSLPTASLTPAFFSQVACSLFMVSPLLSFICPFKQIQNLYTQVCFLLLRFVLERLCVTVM
Conditions: protein: recombinant; tags: N-terminal GST; dsDNA, one strand shown. The gist of the method: as §1

In test [7] the target is T4, ETV2 (Homo sapiens, UniProt O00321 1-342).
T4 sequence: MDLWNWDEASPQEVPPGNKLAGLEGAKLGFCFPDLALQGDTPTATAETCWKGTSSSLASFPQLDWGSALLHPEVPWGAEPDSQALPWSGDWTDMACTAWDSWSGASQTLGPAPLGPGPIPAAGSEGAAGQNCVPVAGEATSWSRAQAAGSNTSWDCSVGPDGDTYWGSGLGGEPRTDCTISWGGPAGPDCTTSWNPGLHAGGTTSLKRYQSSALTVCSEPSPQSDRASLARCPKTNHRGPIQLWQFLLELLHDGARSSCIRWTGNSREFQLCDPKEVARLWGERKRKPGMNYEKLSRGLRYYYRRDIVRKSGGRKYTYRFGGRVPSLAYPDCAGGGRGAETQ
Particulars: protein: recombinant; tags: N-terminal GST; dsDNA, one strand shown. In short, it runs like this:
as §1

Test [8] has as its target T5, ELF3 (Homo sapiens, UniProt P78545 1-371).
T5 sequence: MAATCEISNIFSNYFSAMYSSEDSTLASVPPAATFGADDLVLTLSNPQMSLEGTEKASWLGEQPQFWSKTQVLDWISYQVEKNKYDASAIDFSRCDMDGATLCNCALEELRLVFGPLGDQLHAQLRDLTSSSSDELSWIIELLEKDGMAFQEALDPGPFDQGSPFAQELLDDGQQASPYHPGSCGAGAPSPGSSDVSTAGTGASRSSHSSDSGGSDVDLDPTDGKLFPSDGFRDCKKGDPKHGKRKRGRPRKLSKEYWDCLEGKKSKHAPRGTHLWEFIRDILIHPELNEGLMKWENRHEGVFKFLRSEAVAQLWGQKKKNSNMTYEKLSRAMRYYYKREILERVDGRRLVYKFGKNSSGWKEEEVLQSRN
Particulars: protein: recombinant; tags: N-terminal GST; dsDNA, one strand shown. The gist of the method: as §1

Test [9] has as its target CRX (Homo sapiens, UniProt O43186 1-299). Particulars: protein: recombinant; tags: N-terminal GST; dsDNA, one strand shown. The gist of the method:
as §1

Test [10] has as its target ETV1 (Homo sapiens, UniProt P50549 1-477). Particulars: protein: recombinant; tags: N-terminal GST; dsDNA, one strand shown. In short, it runs like this:
as §1

Test [11] addresses T6, ERF (Homo sapiens, UniProt P50548 1-548).
T6 sequence: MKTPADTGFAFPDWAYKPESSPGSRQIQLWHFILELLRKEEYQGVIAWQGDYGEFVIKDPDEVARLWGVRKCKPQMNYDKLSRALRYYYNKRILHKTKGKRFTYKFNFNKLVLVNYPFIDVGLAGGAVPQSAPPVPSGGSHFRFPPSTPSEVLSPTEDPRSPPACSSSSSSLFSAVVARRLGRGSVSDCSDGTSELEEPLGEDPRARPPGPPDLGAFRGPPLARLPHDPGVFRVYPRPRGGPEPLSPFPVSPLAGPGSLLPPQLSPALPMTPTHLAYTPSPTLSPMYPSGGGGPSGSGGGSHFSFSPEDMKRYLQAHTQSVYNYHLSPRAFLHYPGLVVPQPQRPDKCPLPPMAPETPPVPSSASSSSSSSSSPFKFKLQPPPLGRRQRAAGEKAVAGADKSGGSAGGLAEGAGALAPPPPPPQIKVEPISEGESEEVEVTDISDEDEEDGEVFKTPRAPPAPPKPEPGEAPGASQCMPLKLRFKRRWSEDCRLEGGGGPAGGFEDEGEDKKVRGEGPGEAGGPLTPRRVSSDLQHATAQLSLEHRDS
Conditions: protein: recombinant; tags: N-terminal GST; dsDNA, one strand shown. In short, it runs like this:
as §1

The target in test [12] is T7, ETV3L (Homo sapiens, UniProt Q6ZN32 1-361).
T7 sequence: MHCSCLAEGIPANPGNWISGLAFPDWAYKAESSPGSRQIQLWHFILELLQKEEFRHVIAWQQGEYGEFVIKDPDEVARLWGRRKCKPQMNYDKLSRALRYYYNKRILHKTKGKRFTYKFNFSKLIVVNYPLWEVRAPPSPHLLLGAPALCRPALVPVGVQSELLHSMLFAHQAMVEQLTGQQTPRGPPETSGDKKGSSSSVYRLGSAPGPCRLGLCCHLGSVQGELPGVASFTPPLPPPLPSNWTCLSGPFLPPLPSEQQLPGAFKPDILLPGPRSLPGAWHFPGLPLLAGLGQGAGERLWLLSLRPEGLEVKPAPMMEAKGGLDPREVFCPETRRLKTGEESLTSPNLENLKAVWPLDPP
Particulars: protein: recombinant; tags: N-terminal GST; dsDNA, one strand shown. The gist of the method: as §1

Test [13] deals with T8, ETS2 (Homo sapiens, UniProt P15036 1-469).
T8 sequence: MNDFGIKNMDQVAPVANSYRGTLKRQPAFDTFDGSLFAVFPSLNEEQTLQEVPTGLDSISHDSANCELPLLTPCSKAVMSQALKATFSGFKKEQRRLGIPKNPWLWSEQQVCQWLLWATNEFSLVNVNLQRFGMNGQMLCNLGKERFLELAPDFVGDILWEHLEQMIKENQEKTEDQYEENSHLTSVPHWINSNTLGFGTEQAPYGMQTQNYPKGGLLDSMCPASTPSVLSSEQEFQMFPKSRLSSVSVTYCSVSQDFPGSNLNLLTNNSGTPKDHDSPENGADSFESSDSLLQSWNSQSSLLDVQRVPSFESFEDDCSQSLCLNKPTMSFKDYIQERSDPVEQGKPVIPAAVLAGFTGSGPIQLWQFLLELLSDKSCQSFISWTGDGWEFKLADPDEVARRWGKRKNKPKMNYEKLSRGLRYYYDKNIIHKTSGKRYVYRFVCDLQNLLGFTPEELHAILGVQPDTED
Particulars: protein: recombinant; tags: N-terminal GST; dsDNA, one strand shown. The gist of the method:
as §1

For test [14], the target named is T9, SPDEF (Homo sapiens, UniProt O95238 1-335).
T9 sequence: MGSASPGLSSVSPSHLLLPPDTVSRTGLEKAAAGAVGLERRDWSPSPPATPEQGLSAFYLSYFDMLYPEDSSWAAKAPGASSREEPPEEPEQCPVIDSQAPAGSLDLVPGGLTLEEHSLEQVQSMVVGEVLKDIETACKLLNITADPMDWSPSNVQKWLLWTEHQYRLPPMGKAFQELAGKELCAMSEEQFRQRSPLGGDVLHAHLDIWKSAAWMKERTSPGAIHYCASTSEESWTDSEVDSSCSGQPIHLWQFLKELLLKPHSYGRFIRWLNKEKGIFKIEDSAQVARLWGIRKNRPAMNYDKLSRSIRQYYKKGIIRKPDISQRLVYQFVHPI
Conditions: protein: recombinant; tags: N-terminal GST; dsDNA, one strand shown. In short, it runs like this: as §1

For test [15], the target named is T10, ETV7 (Homo sapiens, UniProt Q9Y603 1-341).
T10 sequence: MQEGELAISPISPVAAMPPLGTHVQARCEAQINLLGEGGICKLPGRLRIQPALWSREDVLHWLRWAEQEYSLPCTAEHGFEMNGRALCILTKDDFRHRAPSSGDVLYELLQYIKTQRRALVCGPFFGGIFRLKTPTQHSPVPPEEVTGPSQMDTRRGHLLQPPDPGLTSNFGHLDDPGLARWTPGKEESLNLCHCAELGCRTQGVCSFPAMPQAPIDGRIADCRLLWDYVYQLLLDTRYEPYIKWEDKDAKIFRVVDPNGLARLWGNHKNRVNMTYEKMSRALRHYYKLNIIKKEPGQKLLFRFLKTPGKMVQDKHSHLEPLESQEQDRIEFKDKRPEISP
Particulars: protein: recombinant; tags: N-terminal GST; dsDNA, one strand shown. The gist of the method: as §1

For test [16], the target named is T11, ELF5 (Homo sapiens, UniProt Q9UKW6-2 1-255).
T11 sequence: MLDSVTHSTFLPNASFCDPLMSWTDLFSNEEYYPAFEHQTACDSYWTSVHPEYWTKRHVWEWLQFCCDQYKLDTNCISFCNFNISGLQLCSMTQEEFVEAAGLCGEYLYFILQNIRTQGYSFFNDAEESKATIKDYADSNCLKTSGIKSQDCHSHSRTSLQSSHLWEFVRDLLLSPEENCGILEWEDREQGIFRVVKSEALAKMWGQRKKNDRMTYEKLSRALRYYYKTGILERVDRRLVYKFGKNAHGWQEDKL
Conditions: protein: recombinant; tags: N-terminal GST; dsDNA, one strand shown. In short, it runs like this:
as §1

For test [17], the target named is T12, ETV3 (Homo sapiens, UniProt P41162-2 1-143).
T12 sequence: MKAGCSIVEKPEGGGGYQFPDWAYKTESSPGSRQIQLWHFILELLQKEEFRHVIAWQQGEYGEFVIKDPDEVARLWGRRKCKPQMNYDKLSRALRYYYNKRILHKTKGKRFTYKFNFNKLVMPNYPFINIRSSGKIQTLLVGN
Conditions: protein: recombinant; tags: N-terminal GST; dsDNA, one strand shown. The gist of the method: as §1

Test [18] concerns the target ETV6 (Homo sapiens, UniProt P41212 1-452). Conditions: protein: recombinant; tags: N-terminal GST; dsDNA, one strand shown. The gist of the method:
as §1

Chain of ETV5 (P41161 whole entry): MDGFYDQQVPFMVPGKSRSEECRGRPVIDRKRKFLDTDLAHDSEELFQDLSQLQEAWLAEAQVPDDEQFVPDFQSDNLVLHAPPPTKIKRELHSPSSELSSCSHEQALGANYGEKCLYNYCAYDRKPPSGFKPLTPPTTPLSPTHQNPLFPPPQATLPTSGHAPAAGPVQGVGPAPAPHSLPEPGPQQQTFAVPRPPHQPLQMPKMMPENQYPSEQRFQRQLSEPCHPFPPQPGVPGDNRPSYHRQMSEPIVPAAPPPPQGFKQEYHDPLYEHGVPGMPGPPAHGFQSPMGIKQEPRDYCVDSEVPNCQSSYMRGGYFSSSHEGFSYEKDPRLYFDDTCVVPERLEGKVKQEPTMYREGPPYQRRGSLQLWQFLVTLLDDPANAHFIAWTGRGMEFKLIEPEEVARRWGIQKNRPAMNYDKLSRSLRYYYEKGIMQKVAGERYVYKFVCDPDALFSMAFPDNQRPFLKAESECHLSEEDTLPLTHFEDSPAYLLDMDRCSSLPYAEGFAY
Chain of ELF4 (Q99607 whole entry): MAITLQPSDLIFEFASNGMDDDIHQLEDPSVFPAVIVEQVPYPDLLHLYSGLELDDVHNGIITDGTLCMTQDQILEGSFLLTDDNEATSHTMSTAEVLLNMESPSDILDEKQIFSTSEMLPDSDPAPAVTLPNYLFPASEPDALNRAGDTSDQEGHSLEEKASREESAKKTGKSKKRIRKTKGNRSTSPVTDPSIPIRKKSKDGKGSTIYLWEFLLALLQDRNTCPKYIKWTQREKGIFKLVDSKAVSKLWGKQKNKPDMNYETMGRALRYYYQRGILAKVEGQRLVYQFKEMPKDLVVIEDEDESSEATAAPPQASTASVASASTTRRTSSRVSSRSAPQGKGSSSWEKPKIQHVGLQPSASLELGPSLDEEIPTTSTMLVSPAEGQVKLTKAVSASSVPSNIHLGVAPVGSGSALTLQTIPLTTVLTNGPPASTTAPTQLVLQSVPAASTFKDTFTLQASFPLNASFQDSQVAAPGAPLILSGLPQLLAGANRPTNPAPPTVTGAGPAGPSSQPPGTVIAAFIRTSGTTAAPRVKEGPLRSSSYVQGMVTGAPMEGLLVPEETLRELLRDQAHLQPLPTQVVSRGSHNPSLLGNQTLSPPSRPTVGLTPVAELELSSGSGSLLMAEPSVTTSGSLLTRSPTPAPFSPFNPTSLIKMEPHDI
Chain of ETV6 (P41212 whole entry): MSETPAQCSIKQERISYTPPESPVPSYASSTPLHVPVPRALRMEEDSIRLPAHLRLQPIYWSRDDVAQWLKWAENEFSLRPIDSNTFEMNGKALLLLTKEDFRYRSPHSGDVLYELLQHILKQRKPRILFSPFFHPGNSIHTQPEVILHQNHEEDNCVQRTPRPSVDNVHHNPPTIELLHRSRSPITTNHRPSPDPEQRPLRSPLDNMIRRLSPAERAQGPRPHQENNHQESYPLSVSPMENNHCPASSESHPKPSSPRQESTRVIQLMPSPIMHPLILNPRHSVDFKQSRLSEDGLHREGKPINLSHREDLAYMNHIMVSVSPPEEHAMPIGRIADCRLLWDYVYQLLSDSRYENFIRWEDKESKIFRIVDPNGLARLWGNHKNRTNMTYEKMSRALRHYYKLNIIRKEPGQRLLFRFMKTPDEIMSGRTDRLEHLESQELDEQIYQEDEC
Chain of CRX (O43186 whole entry): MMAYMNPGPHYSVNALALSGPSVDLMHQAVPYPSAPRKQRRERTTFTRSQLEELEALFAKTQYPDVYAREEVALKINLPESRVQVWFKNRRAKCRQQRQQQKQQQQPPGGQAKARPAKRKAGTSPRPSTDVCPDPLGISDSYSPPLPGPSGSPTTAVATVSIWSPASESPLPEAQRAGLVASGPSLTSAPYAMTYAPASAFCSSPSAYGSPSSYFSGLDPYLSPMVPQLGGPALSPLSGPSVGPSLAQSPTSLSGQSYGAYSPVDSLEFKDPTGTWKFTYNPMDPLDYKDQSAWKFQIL
Chain of HSF1 (Q00613 whole entry): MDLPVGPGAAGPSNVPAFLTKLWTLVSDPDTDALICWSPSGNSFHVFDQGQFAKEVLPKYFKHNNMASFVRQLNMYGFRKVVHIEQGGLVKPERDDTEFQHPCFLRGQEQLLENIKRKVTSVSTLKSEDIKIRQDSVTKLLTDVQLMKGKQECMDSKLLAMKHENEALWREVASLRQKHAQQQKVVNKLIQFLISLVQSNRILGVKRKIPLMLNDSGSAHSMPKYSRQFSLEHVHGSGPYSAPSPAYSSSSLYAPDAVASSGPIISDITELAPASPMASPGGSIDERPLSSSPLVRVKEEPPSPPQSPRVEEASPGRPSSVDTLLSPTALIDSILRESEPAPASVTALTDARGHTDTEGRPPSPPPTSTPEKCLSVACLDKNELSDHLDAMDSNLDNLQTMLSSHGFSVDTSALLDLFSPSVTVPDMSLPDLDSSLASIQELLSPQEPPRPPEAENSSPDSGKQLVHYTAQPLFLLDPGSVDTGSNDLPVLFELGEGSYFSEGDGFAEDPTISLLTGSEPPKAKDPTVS
Chain of ETV1 (P50549 whole entry): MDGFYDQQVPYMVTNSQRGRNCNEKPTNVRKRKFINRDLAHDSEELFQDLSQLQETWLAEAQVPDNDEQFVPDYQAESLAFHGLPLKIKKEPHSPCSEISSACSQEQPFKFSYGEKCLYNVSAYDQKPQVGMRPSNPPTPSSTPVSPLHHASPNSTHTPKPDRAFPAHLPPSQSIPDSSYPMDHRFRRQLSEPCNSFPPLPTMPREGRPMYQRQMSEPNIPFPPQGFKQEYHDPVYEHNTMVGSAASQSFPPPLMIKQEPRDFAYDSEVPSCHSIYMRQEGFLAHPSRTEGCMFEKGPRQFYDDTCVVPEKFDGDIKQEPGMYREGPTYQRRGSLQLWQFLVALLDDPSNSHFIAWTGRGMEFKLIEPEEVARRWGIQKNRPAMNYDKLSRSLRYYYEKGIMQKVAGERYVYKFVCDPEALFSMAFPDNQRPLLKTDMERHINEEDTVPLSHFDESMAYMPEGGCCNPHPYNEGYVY

Take TGTTAT: the binding signal in [1] was 1.34 fold enrichment (6-mer frequency, TF over GST control); in [2], 1.34 fold enrichment (6-mer frequency, TF over GST control); in test [3], 1.31 fold enrichment (6-mer frequency, TF over GST control); in test [4], 1.45 fold enrichment (6-mer frequency, TF over GST control); in test [5], 1.39 fold enrichment (6-mer frequency, TF over GST control); in test [6], 1.35 fold enrichment (6-mer frequency, TF over GST control). In addition, the binding signal in test [7] is 1.3 fold enrichment (6-mer frequency, TF over GST control); in [8] it was 1.35 fold enrichment (6-mer frequency, TF over GST control); in test [9] it was 1.4 fold enrichment (6-mer frequency, TF over GST control); in test [10], 1.42 fold enrichment (6-mer frequency, TF over GST control); in [11] it was 1.47 fold enrichment (6-mer frequency, TF over GST control); in test [12] it was 1.49 fold enrichment (6-mer frequency, TF over GST control). The binding signal in [13] was 1.34 fold enrichment (6-mer frequency, TF over GST control); in [14], 1.41 fold enrichment (6-mer frequency, TF over GST control); in test [15], 1.24 fold enrichment (6-mer frequency, TF over GST control); in test [16], 1.36 fold enrichment (6-mer frequency, TF over GST control); in test [17], 1.32 fold enrichment (6-mer frequency, TF over GST control); in [18] it was 1.39 fold enrichment (6-mer frequency, TF over GST control).
